Reference: PubChem BioAssay (NCATS)
Inconclusive results are not listed. Unmarked numbers belong to inactive results. Active and inactive are the calls of the source. The call rests on the fitted dose curve; in most records, active means well fitted cell-killing curve with a large enough effect; inconclusive means small, poorly fitted or top-dose-only effect, or effect the other way; inactive means no such curve, though single readings can be large or run the other way. Positions of bridges follow the written chain, without caps; N, C: chain ends. Non-standard residues stand in square brackets, D forms with d. Residues, ends and D or L forms follow the SMILES beside them. ξ: configuration not given here. *: point of attachment. Octanoyl(6-Me) = CCC(C)CCCCC(=O)*; ξThr(3R) = C[C@@H](O)C(N)C(=O)O; dDab = NCC[C@@H](N)C(=O)O; Dab = NCC[C@H](N)C(=O)O

Assay: Quantitative High-Throughput drug screen in 47 multiple myeloma cell lines against the NCATS MIPE library collection: KMS12PE_JCRB cell viability assay (AID 1918972); further: nearly all actives have a fitted effect of over 30% in size
Conditions: KMS12PE myeloma viability, CellTiter-Glo ATP, 48 h; series mostly up to 45.8 µM; viability: at the top concentration
How it was run: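 Approved and investigational drugs from MIPE 4.0 were added by pin tool to 500 cells per well. After 48 hours at 37C, ATP-based CellTiter-Glo luminescence indicated remaining viability.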
Potency means the concentration at half of the fitted maximal effect.

SMILES	viability	Potency
CN1[C@H]2CC(OC(=O)[C@@H](CO)c3ccccc3)C[C@H]1[C@H]1O[C@H]12 (stereo partly drawn)	123% [at 23.2 µM]	–
COC(=O)[C@@H]1CC2=CC(=O)CC[C@]2(C)[C@@]23O[C@@H]2C[C@@]2(C)[C@H](CC[C@@]24CCC(=O)O4)[C@@H]13	112%	–
CN1C(C(=O)Nc2ccccn2)=C(O)c2sc(Cl)cc2S1(=O)=O	115%	–
CCN1CCN(C(=O)N[C@H](C(=O)N[C@@H]2C(=O)N3C(C(=O)O)=C(CSc4nnnn4C)CS[C@@H]23)c2ccc(O)cc2)C(=O)C1=O	127% [at 15.3 µM]	–
CN[C@H](CC(C)C)C(=O)N[C@H]1C(=O)N[C@@H](CC(N)=O)C(=O)N[C@@H]2C(=O)N[C@H]3C(=O)N[C@H](C(=O)N[C@H](C(=O)O)c4cc(O)cc(O)c4-c4cc3ccc4O)[C@H](O)c3ccc(c(Cl)c3)Oc3cc2cc(c3O[C@@H]2O[C@H](CO)[C@@H](O)[C@H](O)[C@@H]2O[C@H]2C[C@](C)(N)[C@H](O)[C@H](C)O2)Oc2ccc(cc2Cl)[C@H]1O	88.7%	–
O=C(O)C[C@H](O)C[C@H](O)C=Cc1c(C2CC2)nc2ccccc2c1-c1ccc(F)cc1	–	3720 nM (active)
C[C@H](NC(=O)[C@@H](O)c1cc(F)cc(F)c1)C(=O)N[C@@H]1C(=O)N(C)c2ccccc2-c2ccccc21	106%	–
O=[N+]([O-])c1cn2c(n1)OC[C@@H](OCc1ccc(OC(F)(F)F)cc1)C2	125%	–
C[C@]12CCC(=O)C=C1[C@@H]1CC1[C@H]1[C@H]3[C@@H]4C[C@H]4[C@@]4(CCC(=O)O4)[C@@]3(C)CC[C@H]12 (stereo partly drawn)	–	20900 nM (active)
CCC[C@H]1C[C@H](C(=O)N[C@@H]([C@@H]2O[C@@H](SC)[C@@H](O)[C@@H](O)[C@@H]2O)[C@H](C)Cl)N(C)C1	111%	–
CC(=O)N1CCN(c2ccc(OCc3nn(C)c(C)c3-c3cccc4c(CCCOc5cccc6ccccc56)c(C(=O)O)n(Cc5cccnc5)c34)cc2)CC1	–	469 nM (active)

Assay: Quantitative High-Throughput drug screen in 47 multiple myeloma cell lines against the NCATS MIPE library collection: KMS20_JCRB cell viability assay (AID 1918973); further: nearly all actives have a fitted effect of over 45% in size
Conditions: CellTiter-Glo ATP, 48 h; series mostly up to 45.8 µM; viability (% of DMSO): at the top concentration
How it was run: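 CellTiter-Glo luminescence (ATP) after 48 h compound exposure, 37C/5% CO2; 500 cells/well; MIPE 4.0 approved/investigational drugs pinned in; DMSO = 100%, media only = 0% viability.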

SMILES	viability (% of DMSO)	Potency
CC[C@H]1OC(=O)[C@H](C)[C@@H](O[C@H]2C[C@@](C)(OC)[C@@H](O)[C@H](C)O2)[C@H](C)[C@@H](O[C@@H]2O[C@H](C)C[C@H](N(C)C)[C@@H]2O)[C@](C)(OC)C[C@@H](C)C(=O)[C@H](C)[C@@H](O)[C@]1(C)O	95.2%	–
O=C(c1ccc(F)cc1)N1CCC[C@H](c2nc(-c3ccc(F)cc3)no2)C1	100%	–
Nc1nc(N)c2nc(-c3cccc(O)c3)c(-c3cccc(O)c3)nc2n1	–	7430 nM (active)
N[C@H]1CN(c2c(F)cc3c(=O)c(C(=O)O)cn(C4C[C@@H]4F)c3c2Cl)CC12CC2 (stereo partly drawn)	95.9%	–
C[C@H](O)[C@@H]1C(=O)N2C(C(=O)O)=C(S[C@@H]3CN[C@H](CNS(N)(=O)=O)C3)[C@@H](C)[C@@H]12	120%	–
Cn1cnc2c(F)c(Nc3ccc(Br)cc3F)c(C(=O)NOCCO)cc21	–	66.2 nM (active)
O=c1[nH]c(=O)n([C@H]2C[C@@H](O)[C@@H](CO)O2)cc1C=CBr	120%	–
C[C@@H]1[C@H](C)CC[C@]2(C(=O)O)CC[C@]3(C)C(=CC[C@@H]4[C@@]5(C)C[C@@H](O)[C@H](O)[C@@](C)(CO)[C@H]5CC[C@]43C)[C@@H]12	101%	–
O=C(Nc1ccc(Oc2ccnc3[nH]ccc23)c(F)c1)c1cccn(-c2ccc(F)cc2)c1=O	126%	–
CCOC(=O)C=C[C@H](C[C@@H]1CCNC1=O)NC(=O)[C@@H](CC(=O)[C@@H](NC(=O)c1cc(C)on1)C(C)C)Cc1ccc(F)cc1	115%	–
CCC(C)CCCCC(=O)N[C@@H](CCN)C(=O)NC(C(=O)N[C@H](CCN)C(=O)N[C@@H]1CCNC(=O)C([C@@H](C)O)NC(=O)[C@@H](CCN)NC(=O)[C@@H](CCN)NC(=O)[C@@H](CC(C)C)NC(=O)[C@H](Cc2ccccc2)NC(=O)[C@H](CCN)NC1=O)[C@@H](C)O (stereo partly drawn) ({Octanoyl(6-Me)}-[Dab][ξThr(3R)][dDab][dDab][Dab]F[dL][dDab][dDab][ξThr(3R)]; lactam 4-C)	106%	–
O=C1c2cccc(O)c2C(=O)c2c(O)cc(CO)cc21	94.7%	–
CC(C)(O)CC[C@@H](O)[C@](C)(O)[C@H]1CC[C@@]2(O)C3=CC(=O)[C@@H]4C[C@@H](O)[C@@H](O)C[C@]4(C)[C@@H]3CC[C@]12C	80.5%	–
COc1cc(C(=O)NC2CCN(C)CC2)ccc1Nc1ncc2c(n1)N(C1CCCC1)CCC(=O)N2C(C)C	–	16600 nM (active)
CN1[C@H]2CC(OC(=O)[C@@H](CO)c3ccccc3)C[C@H]1[C@H]1O[C@H]12 (stereo partly drawn)	–	7 nM (active)
COC(=O)[C@@H]1CC2=CC(=O)CC[C@]2(C)[C@@]23O[C@@H]2C[C@@]2(C)[C@H](CC[C@@]24CCC(=O)O4)[C@@H]13	114%	–
CN1C(C(=O)Nc2ccccn2)=C(O)c2sc(Cl)cc2S1(=O)=O	–	2090 nM (active)
CCN1CCN(C(=O)N[C@H](C(=O)N[C@@H]2C(=O)N3C(C(=O)O)=C(CSc4nnnn4C)CS[C@@H]23)c2ccc(O)cc2)C(=O)C1=O	121% [at 15.3 µM]	–
C[C@H](NC(=O)[C@@H](O)c1cc(F)cc(F)c1)C(=O)N[C@@H]1C(=O)N(C)c2ccccc2-c2ccccc21	113%	–
C[C@]12CCC(=O)C=C1[C@@H]1CC1[C@H]1[C@H]3[C@@H]4C[C@H]4[C@@]4(CCC(=O)O4)[C@@]3(C)CC[C@H]12 (stereo partly drawn)	119%	–
CCC[C@H]1C[C@H](C(=O)N[C@@H]([C@@H]2O[C@@H](SC)[C@@H](O)[C@@H](O)[C@@H]2O)[C@H](C)Cl)N(C)C1	106%	–
CC(=O)N1CCN(c2ccc(OCc3nn(C)c(C)c3-c3cccc4c(CCCOc5cccc6ccccc56)c(C(=O)O)n(Cc5cccnc5)c34)cc2)CC1	–	52.6 nM (active)
